High-throughput results deposited in PubChem by National Center for Advancing Translational Sciences (NCATS).
FMDV inh: High Throughput Screening for Foot and Mouth Disease Virus Antivirals | FMDV antiviral cell-based qHTS | Potency, µM (series often up to 57.9 µM), for inactives: at the highest dose activity change, negative = inhibition, usual class: inhibitors | actives 1.2% (n = 410,000); calls by dose curve; tested in HEK293T cells; note: read-out not given here; potency is the fitted concentration of half-maximal effect; % is set by controls: 0 for no effect and ±100 for the full control effect; nearly all actives have a fitted effect of over 45% in size
SARS PLpro yeast: qHTS of Yeast-based Assay for SARS-CoV PLP | S. cerevisiae expressing SARS-CoV PLpro, growth rescue | Potency, µM (highest dose often 32.9 µM), without a hit: at the highest dose activity, positive = growth rescue, usual class: activators | actives 0.19% (n = 330,000); calls by dose curve; note: potency is the fitted concentration of half-maximal effect; 0% is about no effect; nearly all actives have a fitted effect of over 55% in size
Marburg entry inh: qHTS for inhibitors of binding or entry into cells for Marburg Virus. Marburg virus pseudotyped entry inhibition, cell reporter. Potency, µM (highest dose often 37.8 µM), without a hit: at the highest dose activity change, negative = inhibition, actives largely listed as inhibitors. actives 1.8% (n = 300,000); calls by dose curve; tested in HEK293 cells; note: potency is the fitted concentration of half-maximal effect; % is set by controls: 0 for no effect and ±100 for the full control effect
Lassa entry inh: qHTS for Inhibitors of binding or entry into cells for Lassa Virus. Lassa virus pseudotype entry inhibition, cell reporter. Potency, µM (titrated, usually from 37.9 µM), for inactives: at the top dose activity change, negative = inhibition, actives largely listed as inhibitors. AID 540256, 2011. actives 1.2% (n = 300,000); calls by dose curve; tested in HEK293 cells; note: potency is the fitted concentration of half-maximal effect; % is set by controls: 0 for no effect and ±100 for the full control effect; nearly all actives have a fitted effect of over 50% in size
HCV inhibitor: qHTS Assay for Inhibitors of Hepatitis C Virus (HCV); Huh7.5.1 HCVcc-Cre infection, luciferase reporter, 44 h; actives 3.4% (n = 340,000); Potency, µM (highest dose often 41.8 µM), without a hit: at the highest dose activity change, negative = inhibition, hits mostly inhibitors; active = well fitted inhibition curve with a large enough effect; inconclusive = small, poorly fitted or top-dose-only effect, or another doubt; inactive = no such curve, though single readings can be large or run the other way; note: potency is the fitted concentration of half-maximal effect; % is set by controls: 0 for no effect and ±100 for the full control effect
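After 44 h co-culture of compound, cells and HCVcc-Cre (~0.5 moi), substrate is added for 15 min at room temperature and luciferase measured over 15 sec. Cells were seeded at 1,000/well and pre-cultured 4 h.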
HCMV antiviral: qHTS Assay for inhibitors of the human cytomegalovirus (HCMV); HFF cells, HCMV-luciferase reporter, 72 h; active compounds read low; actives 4.5% (n = 410,000); activity change, negative = inhibition, % at 57.5 µM; in the data active = activity change below about -60%; inconclusive = no clear call, values can overlap the other calls; inactive = above about -39%; note: % is set by controls: 0 for no effect and ±100 for the full control effect
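After 16 h attachment at 37C, HFF cells received test compound and HCMV-luciferase (1 PFU/cell); reporter luminescence read 72 h later, data normalized against buffer-only and known inhibitor Salinomycin.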
Numbers without * were called inactive; ! = a repeat was not active; [ ] = remark or other dose. Rows were chosen to be rich in hits. Some 8% of all compounds tested hit in one or more screens of this group.

Results for COc1ccc(CC(=O)Nc2nc(-c3cccnc3)cs2)cc1 ?
FMDV inh: -20%; SARS PLpro yeast: -10%; Marburg entry inh: -5%; Lassa entry inh: inconclusive; HCV inhibitor: -28%; HCMV antiviral: -11

Results for CCCN(CCC)CCCNC(=O)Cn1cnc2sc(C)c(S(=O)(=O)N3CCC(C)CC3)c2c1=O ?
FMDV inh: -5%; SARS PLpro yeast: 1%; Marburg entry inh: -4%[46.1 µM]; Lassa entry inh: 7%[46.1 µM]; HCV inhibitor: 13%; HCMV antiviral: 56

What do the screens show for `O=C(NC1CCCC1)C(C1CC1)n1c(C2CC2)nc2ccccc21` (centres undefined)?
FMDV inh: -6%; HCMV antiviral: 72

How did CCCn1c(C(CO)Nc2nc(C)cs2)nc2ccccc21 (centres undefined) do in these assays?
FMDV inh: 1%; SARS PLpro yeast: 13%; HCV inhibitor: 12%; HCMV antiviral: 26

Results for CN(C(=O)COC(=O)Cc1c(F)cccc1Cl)c1c(N)n(Cc2ccccc2)c(=O)[nH]c1=O ?
FMDV inh: 0%; SARS PLpro yeast: 4%; Marburg entry inh: 15%; Lassa entry inh: 0%; HCV inhibitor: -19%; HCMV antiviral: 5

How did C=CCc1ccc(OCCCN2CCCC(C)C2)c(OC)c1 (centres undefined) do in these assays?
FMDV inh: -4%; SARS PLpro yeast: 7%; Marburg entry inh: inconclusive; Lassa entry inh: -20%; HCV inhibitor: 25µM*; HCMV antiviral: 32

What do the screens show for `O=C(Nc1ccc(Br)c(C(F)(F)F)c1)c1ccc(C(F)(F)F)cc1`?
FMDV inh: -22%; SARS PLpro yeast: -19%; Marburg entry inh: inconclusive; Lassa entry inh: inconclusive; HCV inhibitor: inconclusive; HCMV antiviral: -97*

Results for O=S(=O)(c1cccc(-c2csc(N/N=C/c3ccco3)n2)c1)N1CCOCC1 ?
FMDV inh: 28µM*; SARS PLpro yeast: 0%; HCV inhibitor: inconclusive; HCMV antiviral: inconclusive

Results for C#CCNC(=O)C[C@@H]1C[C@@]2(C(=O)OC)CCCCC=C2N(Cc2ccc3c(c2)OCO3)C1=O ?
FMDV inh: 3%; HCMV antiviral: 27

Results for Cc1cc(NC(=O)CSc2nc3cc(Cl)ccc3o2)no1 ?
FMDV inh: -10%; SARS PLpro yeast: 0%; Marburg entry inh: 13%[46.1 µM]; Lassa entry inh: 4%[46.1 µM]; HCV inhibitor: -20%; HCMV antiviral: -39

How did CC(C)(C)c1ccc(Cn2c(=N)n(CC(O)c3ccco3)c3ccccc32)cc1 (centres undefined) do in these assays?
FMDV inh: 20µM*; SARS PLpro yeast: 0%; Marburg entry inh: 11µM*; Lassa entry inh: -27%; HCV inhibitor: 10µM*

How did COc1cc(/C=N/NC(=O)COc2cccc(F)c2)ccc1OS(=O)(=O)c1ccc(C)cc1 do in these assays?
FMDV inh: 0%; SARS PLpro yeast: 11%; Marburg entry inh: inconclusive; Lassa entry inh: inconclusive; HCV inhibitor: inconclusive; HCMV antiviral: inconclusive

Results for COc1ccc(/C=N/c2nc3ccccc3n2CCN2CCCCC2)cc1OC ?
FMDV inh: -16%; SARS PLpro yeast: 11%; Marburg entry inh: -20%; Lassa entry inh: inconclusive; HCV inhibitor: -3%; HCMV antiviral: -64*

What do the screens show for `Cc1ccc2oc(C(=O)NCC(c3ccco3)N3CCCC3)c(C)c2c1` (centres undefined)?
FMDV inh: -13%; SARS PLpro yeast: 14%; HCV inhibitor: 32µM*; HCMV antiviral: -15

What do the screens show for `O=C(Nc1ccccc1F)Nc1ccccc1N1CCCCC1`?
FMDV inh: inconclusive; SARS PLpro yeast: -2%; Marburg entry inh: -17%; Lassa entry inh: inconclusive; HCV inhibitor: 14µM*; HCMV antiviral: -83*

Results for CC(C)C(NS(C)(=O)=O)c1nnc2n1CCN(Cc1ccc(Cl)cc1)CC2 (centres undefined) ?
FMDV inh: -10%

Results for CCCC(c1nnnn1CS(=O)(=O)c1ccc(C)cc1)N1CCN(c2ccccc2)CC1 (centres undefined) ?
FMDV inh: -12%; SARS PLpro yeast: 1%; Marburg entry inh: inconclusive; Lassa entry inh: 11µM*; HCV inhibitor: inconclusive; HCMV antiviral: 37

What do the screens show for `CCc1cccc(C)c1NC(=O)CN1C(=O)c2cccc3cccc1c23`?
FMDV inh: -21%; Marburg entry inh: -6%[46.1 µM]; Lassa entry inh: inconclusive; HCMV antiviral: -9

How did O=C(CCN1CCOCC1)c1ccc2c(c1)OCCO2 do in these assays?
FMDV inh: -3%; SARS PLpro yeast: -115%; Marburg entry inh: 4%; Lassa entry inh: -15%; HCV inhibitor: 11µM*; HCMV antiviral: -26

Results for CN(C)N=Nc1nc2c(c(=O)n(C)c(=O)n2C)n1CC1CO1 (centres undefined) ?
FMDV inh: -23%; SARS PLpro yeast: -1%; Marburg entry inh: inconclusive; Lassa entry inh: inconclusive; HCV inhibitor: 4µM*; HCMV antiviral: -77*

What do the screens show for `COc1ccc(NC(=O)c2cc3ccccc3cc2OC)cc1OC`?
FMDV inh: 11%; SARS PLpro yeast: -1%; HCV inhibitor: 11µM*; HCMV antiviral: -1

How did C(=N\Nc1nc2ccccc2[nH]1)/c1ccc2ncccc2c1 do in these assays?
FMDV inh: 30%; SARS PLpro yeast: -1%; Marburg entry inh: inconclusive; Lassa entry inh: inconclusive; HCV inhibitor: inconclusive; HCMV antiviral: -22

How did COC(=O)c1c(NC(=O)CCCOc2ccc(C(C)(C)C)cc2)sc2c1C(C(=O)OC)CC2 (centres undefined) do in these assays?
FMDV inh: 35µM*; Lassa entry inh: inconclusive; HCMV antiviral: -84*

What do the screens show for `Cc1cc(C(=O)C(=O)Nc2nnc(C(C)C)s2)c(C)n1-c1ccccc1`?
FMDV inh: inconclusive; Marburg entry inh: -13%[46.1 µM]; Lassa entry inh: -8%[46.1 µM]; HCMV antiviral: -87*

Results for COc1cccc(C(O)c2nc(-c3ccncc3)cs2)c1 (centres undefined) ?
FMDV inh: inconclusive; HCMV antiviral: -76*

Results for O=C(O)c1ccc(NC2=C/C(=N/S(=O)(=O)c3cccs3)c3ccccc3C2=O)cc1 ?
FMDV inh: 10µM*; HCMV antiviral: -24

Results for CC(NC(=O)c1c(O)nc2ccccn2c1=O)c1ccccc1 (centres undefined) ?
FMDV inh: -5%; Marburg entry inh: 9%[46.1 µM]; HCMV antiviral: -21

What do the screens show for `O=C(Nc1ccc(F)cc1)Nc1nnc(SCC(=O)N2CCCCC2)s1`?
FMDV inh: -17%; Lassa entry inh: 20%[46.1 µM]; HCMV antiviral: -75*
